# In the library only some 0.9% were active in any assay of this set; here they are far more common.
# SRC1 TRFRET art: counter-screen for PPARgamma SRC-1 recruitment agonists: TR-FRET artefact. AID 1051. TR-FRET detection artefact counter-screen, emission ratio; hits give high values. TR-FRET ratio at 8 µM. actives 0.34% (n = 99,000); in the data active = TR-FRET ratio above about 2300
# SRC3 TRFRET art: TR-FRET artefact, counter-screen to PPARgamma/SRC-3 agonist assay; actives 0.39% (n = 99,000); PPARgamma/SRC-3 format; hits give high values; TR-FRET ratio at 8 µM; AID 1048
# PPARg SRC-3 ag: promotes SRC-3 coactivator recruitment by human PPARgamma; AID 731; P37231; actives 0.26% (n = 200,000); activation, % at 8 µM; biochemical PPARgamma/SRC-3 coactivator recruitment assay; in the data active = activation above about 23%;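 note: 0% = DMSO and 100% = reference agonist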
# Target sequence (P37231 whole entry, looked up): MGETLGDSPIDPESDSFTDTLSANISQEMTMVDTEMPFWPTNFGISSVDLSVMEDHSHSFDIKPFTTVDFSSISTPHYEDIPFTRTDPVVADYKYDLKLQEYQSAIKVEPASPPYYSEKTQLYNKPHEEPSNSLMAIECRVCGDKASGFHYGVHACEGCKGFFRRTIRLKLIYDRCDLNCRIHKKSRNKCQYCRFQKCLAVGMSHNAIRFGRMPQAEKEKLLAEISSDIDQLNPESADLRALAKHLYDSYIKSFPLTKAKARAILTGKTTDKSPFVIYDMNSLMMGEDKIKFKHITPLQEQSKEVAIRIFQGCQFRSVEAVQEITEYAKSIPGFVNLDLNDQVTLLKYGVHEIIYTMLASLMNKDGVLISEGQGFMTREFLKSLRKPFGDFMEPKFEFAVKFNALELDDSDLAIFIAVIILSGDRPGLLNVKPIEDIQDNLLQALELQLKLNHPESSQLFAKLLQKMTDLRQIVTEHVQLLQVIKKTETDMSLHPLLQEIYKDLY
# TR-FRET SRC-2 ct: TR-FRET artefact, counter-screen to PPARgamma/SRC-2 agonist assay | actives 0.4% (n = 200,000) | hits give high values | TR-FRET ratio at 8 µM
# PPARg SRC1 recr: PPARgamma-driven SRC-1 recruitment agonism | activation, % at 8 µM | actives 0.41% (n = 200,000) | PPARgamma-SRC-1 coactivator recruitment biochemical assay; in the data active = activation above about 19%;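 note: 0% = DMSO and 100% = reference agonist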
# PPARg SRC-2 ag: agonists of SRC-2 recruitment by human PPARgamma; activation, % at 8 µM; P37231; PPARgamma LBD-SRC-2 recruitment, biochemical; actives 0.34% (n = 200,000); in the data active = activation above about 22%;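 note: 0% = vehicle and 100% = reference agonist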
# * hit, by the source's call; . = not tested or not shown. Cut-off read from the data, not from the text of the source, unless noted: active = TR-FRET ratio above about 2000; inactive = the rest.
SMILES,SRC1 TRFRET art,SRC3 TRFRET art,PPARg SRC-3 ag,TR-FRET SRC-2 ct,PPARg SRC1 recr,PPARg SRC-2 ag
COc1ccc(OC)c(C(=O)CSc2nnc(Cc3cccs3)n2C)c1,.,.,-14,1412,-2,-10
CCOC(=O)c1sc2nccc(N(C)C)c2c1N=CN(C)C,.,.,27*,1529,4,7
CCn1cc(S(=O)(=O)Nc2ccccc2C(F)(F)F)cn1,1890,1619,2,1708,9,23*
CC(C)(C)c1ccccc1NC(=O)c1c(O)c2cccc3c2n(c1=O)CC3,1835,2335*,-1,1499,-8,1
Cc1cc(Cl)ccc1Oc1ncnc2oc(-c3ccccc3)cc12,.,.,62*,1479,5,10
CCc1ccc(C(=O)NNC(=O)OC)cc1,1473,1311,-4,1264,-9,-6
CCc1nnc(NC(=O)C(CC)c2ccccc2)s1 (stereo not drawn),1783,1659,3,1600,0,-2
COc1cnn(-c2ccc(C)cc2)c(=O)c1SCc1ccccc1,.,.,17,1514,3,0
c1ccc2c(c1)CC/C2=N/Nc1nc2ccccc2[nH]1,1819,1717,8,1668,22*,5
N#Cc1c(-c2ccccc2)nc(SCC(=O)Nc2ccccc2)[nH]c1=O,2166,1873,5,1703,17,6
COc1cc(NC(=O)c2cc(Cl)ccc2Cl)ccc1-c1cc2ccccc2oc1=O,.,.,4,2091*,8,2
Cc1ccc(-c2ccc(C3C(C#N)=C(N)Oc4n[nH]c(C)c43)o2)cc1 (stereo not drawn),.,.,14,1479,-1,-8
O=c1c(Cl)nc2cc(Cl)ccc2n1CCNc1ncc(C(F)(F)F)cc1Cl,.,.,-6,1553,32*,3
Cc1ccc(NC2=NCC(=O)N2Cc2cccs2)cc1C,1662,1596,9,1632,4,2
Cc1ccccc1Nc1scc(-c2ccc(Cl)cc2)[n+]1-c1ccccc1C,2015,1661,9,2007*,5,9
COc1ccc(-c2nc(-c3ccc(NC(=O)c4ccc(Br)o4)cc3)no2)cc1OC,.,.,30*,1699,11,8
CC1Cc2ccccc2N1C(=O)CSc1nnnn1-c1ccc2c(c1)OCCO2 (stereo not drawn),.,.,3,2058*,7,18
CCN(CC)S(=O)(=O)c1cc(NC(=O)c2ccc(Br)s2)ccc1C,2789*,1805,7,1640,0,14
N#Cc1c(N)nc(SCC(=O)C23CC4CC(CC(C4)C2)C3)c(C#N)c1-c1ccc(Cl)cc1,.,.,4,1336,99*,2
COCCCNc1nc(SCc2ccccc2)nc2sc3c(c12)CCC3,.,.,5,1553,2,-6
CN1CCN(NC(=O)CN2C(=O)S/C(=C\c3c(Cl)cccc3Cl)C2=O)CC1,1742,1509,1,1488,4,0
Cc1ccccc1NC(=S)N(CCCN1CCCCC1)Cc1ccco1,1866,1580,0,1704,-4,-4
Cn1c(=O)c2c(ncn2CCNC2=NCCCCC2)n(C)c1=O,1841,1640,-1,1522,-1,38*
Cc1csc(C(C#N)C(=O)c2ccncc2)n1 (stereo not drawn),1677,1733,4,2112*,11,31*
Cc1nnc(SCC(=O)Nc2ccc(S(=O)(=O)N3CCCC3)cc2)n1N,.,.,0,1640,6,5
SMILES,SRC1 TRFRET art,SRC3 TRFRET art,PPARg SRC-3 ag,TR-FRET SRC-2 ct,PPARg SRC1 recr,PPARg SRC-2 ag
Cc1ccc2nc(-c3ccc(SCC(=O)N4CCc5ccccc54)nc3)[nH]c2c1,1724,2738*,3,1365,6,-2
O=C(Nc1cnccn1)c1cccc(C(F)(F)F)c1,.,.,2,2375*,0,65*
COc1ccc2nc(C)cc(SCC(=O)Nc3c(C)cccc3C)c2c1,2033,2003,10,1994*,-3,26*
CCOC(=O)c1nn(-c2ccc(Cl)cc2)c2nc(-c3ccc(C)cc3)c(C#N)c(=O)n12,.,.,52*,1733,8,0
COc1cccc(C2C(C(=O)c3ccco3)=C(O)C(=O)N2CCN(C)C)c1OC (stereo not drawn),1861,1530,0,1493,-5,2
CC(C)CC(NC(N)=O)C(=O)OCC(=O)Nc1ccc(OC(F)F)cc1 (stereo not drawn),1794,1579,1,1486,4,0
Cc1ccc(NC(=O)CN(C)C(=S)NC2CC2)cc1,2119,1529,2,1539,26*,6
O=C(CSc1ccc(-c2ccccc2)nn1)c1cccs1,1739,1646,1,1579,-3,7
O=S(=O)(NC1CCCCC1)c1ccc(Cl)nc1,1928,1622,4,1825,10,0
CCOC(=O)c1c(NC(=O)CSc2nnc(-c3c[nH]c4ccccc34)n2CCOC)sc2c1CCCCC2,1650,1556,8,1477,-1,0
N#Cc1c(-c2ccc(Br)cc2)cc(-c2cccnc2)nc1N,1900,2107*,11,1568,6,1
Cc1nc(N)sc1C(=O)Nc1ccccc1,.,.,4,1547,2,-4
Cc1nc(SCC(=O)Nc2ccc(F)cc2)c(C#N)c(C)c1CC(=O)c1ccc(Br)cc1,.,.,8,1535,22*,8
CCCCn1c(-c2cc(Cl)ccc2OC)n[nH]c1=S,.,.,19,1787,14,22*
CCn1c(O)c(C=Nc2ccccc2)oc1=S,.,.,5,1976*,11,8
CCC(=O)Nc1ccc(C(=O)N/N=C/c2ccc([N+](=O)[O-])cc2)cc1,2345*,1554,7,1712,11,4
O=[N+]([O-])c1ccc(NCCNCCOc2nonc2-c2ccccc2)c([N+](=O)[O-])c1,1869,1658,1,1514,2,2
O=C(COc1ccc2oc(-c3ccccc3)cc(=O)c2c1)Nc1ccccc1,1772,1535,2,1367,-1,-3
COC(=O)Cn1c(=NC(=O)c2cc(-c3cccs3)nc3ccccc23)sc2cc(S(N)(=O)=O)ccc21,1658,1741,3,1499,4,5
CCOC(=O)CSc1nnc(-c2cccs2)n1-c1ccccc1,.,.,6,1676,6,6
O=C1CCCN1CCC1CCN(C(=S)Nc2ccc(F)cc2)CC1,.,.,15,1700,-1,22*
O=C(C1=C[C@@H](c2ccc(Br)cc2)C[C@@H](OCCCCO)O1)N1CCN(Cc2ccc3c(c2)OCO3)CC1,1764,1729,31*,1592,1,6

# Assay outcomes: PubChem BioAssay, The Scripps Research Institute Molecular Screening Center
